Measurements taken from PubChem BioAssay AID624255 (Broad Institute, 2012).
Hit rate of the full screen: of about 77,000 compounds, about 4,600 (6%) were called active. Another 1% or so got no clear call; they are omitted. Many of the other results were omitted from the sample, so actives are more common in it than they were. Values without a mark were called inactive.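 The calls were made as follows: active = mean inhibition above about 93%, with at least 55% of replicates each passing it (limit read from the data, passing the limit was not always enough); inconclusive = only one of those two conditions holds; inactive = neither condition holds.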

assay: growth inhibition of T. cruzi in host fibroblasts – cell-based, beta-gal Tulahuen parasites, NIH3T3 host, luminescence, primary screen (AID 624255); details: T. cruzi beta-gal in NIH3T3, GalScreen luminescence, 90 h; at 8.34 µM; hits give high values

SMILES | inhibition
C[C@@H]1CCCCO[C@@H](CN(C)Cc2ccc(C(F)(F)F)cc2)[C@@H](C)CN([C@H](C)CO)C(=O)c2cc(NC(=O)Nc3ccccc3)ccc2O1 | 110% (active)
CCC(=O)N1C[C@H](C)[C@H](OC)CN(C)C(=O)c2ccc(NC(=O)Nc3ccccc3)cc2OC[C@H]1C | -75.2%
CC(=O)N(C)C[C@H]1Oc2cc(C#CCN(C)C)ccc2S(=O)(=O)N([C@@H](C)CO)C[C@@H]1C | 106% (active)
COc1cccc(C(=O)Nc2ccc3c(c2)C(=O)N(C)C[C@@H](OC)[C@H](C)CN(C(=O)C2CCOCC2)[C@H](C)CO3)c1 | 9.28%
CS(=O)(=O)N1[C@H](C#N)[C@H](c2ccc(C#CC3CCCC3)cc2)[C@H]1CO | 91.5%
CC(=O)N1[C@@H](CO)[C@@H]2c3ccccc3N(S(=O)(=O)c3ccccc3)C[C@@H]21 | 17.9%
OC[C@@H]1Nc2ccc(-c3ccc(F)cc3)cc2[C@@H]2[C@H]1CCN2Cc1ccc(F)cc1 | 22.6%
CO[C@H]1CN(C)C(=O)c2cc(NC(=O)C3CC3)ccc2OC[C@@H](C)N(CCc2ccccc2)C[C@H]1C | 11.1%
C[C@@H]1CN([C@H](C)CO)C(=O)c2cc(NC(=O)c3ccccc3)ccc2O[C@@H](C)CCCCO[C@H]1CN(C)C(=O)c1ccncc1 | -20.8%
O=C(C1CCOCC1)N1C[C@H]2[C@@H](c3ccccc31)[C@@H](CO)N2Cc1ccccc1F | -22.5%
CN(C)C(=O)c1ccc(-c2ccc3c(c2)[C@H]2[C@H](CCN2C(=O)c2ccc4c(c2)OCO4)[C@H](CO)N3)cc1 | 99.5% (active)
C[C@H](CO)N1C[C@H](C)[C@@H](CN(C)S(=O)(=O)c2cccs2)OCc2ccccc2-c2ccccc2C1=O | 24.1%
CO[C@@H]1CC[C@@H]2CCOc3c(C#N)cccc3C(=O)N(C)C[C@@H](OC)[C@@H](C)C(=O)N(C)C[C@H]1O2 | 11.7%
CS(=O)(=O)N1CCCCN2[C@H](CO)[C@H](c3ccc(-c4cccc(C#N)c4)cc3)[C@H]2C1 | 74.2%
CCCC#Cc1cnc2c(c1)C(=O)N([C@H](C)CO)C[C@H](C)[C@H](CN(C)C(=O)c1cnccn1)O2 | -48.3%
N#C[C@H]1[C@@H](c2ccc(C3=CCCCC3)cc2)[C@@H](CO)N1C(=O)Cc1ccncc1 | 57.5%
CC(C)NC(=O)N1CCCCN2[C@H](CO)[C@H](c3ccc(C#C[C@H](C)O)cc3)[C@H]2C1 | 90.4%
COc1ccccc1C#Cc1ccc([C@@H]2[C@H](CO)N3CCCCN(C(=O)C4CCCC4)C[C@@H]23)cc1 | 109% (active)
N#Cc1cccc(-c2ccc([C@H]3[C@H](CO)N4CCCCN(C(=O)Nc5cccc(F)c5)C[C@@H]34)cc2)c1 | 105% (active)
O=C(O)C[C@H]1C[C@@H]2c3cc(NC(=O)Nc4ccc(C(F)(F)F)cc4)ccc3O[C@@H]2[C@@H](CO)O1 | -33%
C[C@@H]1CN([C@H](C)CO)C(=O)c2cc(C#CCN(C)C)cnc2O[C@H]1CN(C)C(=O)NC1CCCC1 | -10.7%
CNC[C@H]1OCCCC[C@@H](C)Oc2ccc(NS(C)(=O)=O)cc2C(=O)N([C@H](C)CO)C[C@H]1C | 101% (active)
CC(=O)N1[C@H](CO)[C@@H](c2ccc(-c3ccc(F)cc3)cc2)[C@H]1CNC(=O)C1CC1 | -36%
CN1C[C@H](O)COC[C@H]2O[C@H](CC(=O)NC3CCC3)CC[C@@H]21 | -61.9%
C[C@@H]1CN([C@H](C)CO)C(=O)c2cc(NS(=O)(=O)c3cccs3)ccc2O[C@@H](C)CCCCO[C@H]1CN(C)Cc1ccc(C(F)(F)F)cc1 | 97.6% (active)

SMILES | inhibition
O=C(c1cccc(F)c1)N1CCCCN2[C@H](CO)[C@@H](c3ccc(-c4cncnc4)cc3)[C@H]2C1 | 44.2%
COc1cccc(-c2ccc3n(c2=O)C[C@@H]2[C@@H](CO)[C@H](C(=O)N4CCCCC4)N[C@H]32)c1 | 13.4%
C[C@@H]1CN([C@H](C)CO)C(=O)c2cc(NC(=O)CCCN(C)C)ccc2O[C@@H](C)CCCCO[C@@H]1CN(C)Cc1ccncc1 | 14.7%
C[C@@H]1CN([C@@H](C)CO)C(=O)c2cccc(NC(=O)c3cnccn3)c2O[C@H]1CN(C)Cc1ccc(-c2ccccc2)cc1 | 98.7%
C[C@@H]1CN([C@@H](C)CO)C(=O)c2cc(NS(C)(=O)=O)ccc2O[C@@H](C)CCCCO[C@@H]1CN(C)S(=O)(=O)c1cn(C)cn1 | -54%
C[C@H](CO)N1C[C@H](C)[C@H](CN(C)S(=O)(=O)c2ccc(F)cc2)Oc2ncc(-c3ccc(F)cc3)cc2C1=O | 22.6%
O=C(Nc1ccc(-c2ccccc2)cc1)[C@@H]1[C@@H](CO)[C@@H]2Cn3c(cccc3=O)[C@H]1N2Cc1ccncc1 | 10.3%
COc1cccc(S(=O)(=O)N[C@@H]2CC[C@@H](CCNC(=O)Cc3ccncc3)O[C@H]2CO)c1 | 80.6%
COc1cccc(S(=O)(=O)N[C@H]2CC[C@@H](CCN)O[C@H]2CO)c1 | 59%
CCC(=O)N1CC[C@H]2[C@@H]1c1cc(-c3ccc(C#N)cc3)ccc1N(C)[C@H]2CO | 58.1%
Cc1noc(C)c1S(=O)(=O)Nc1ccc2c(c1)C(=O)N([C@@H](C)CO)C[C@@H](C)[C@@H](CN(C)S(=O)(=O)c1ccccc1)OCCCC[C@H](C)O2 | -37.4%
O=C(C[C@@H]1C[C@@H]2c3cc(NC(=O)c4ccc5c(c4)OCO5)ccc3O[C@@H]2[C@@H](CO)O1)NCc1ccc(Cl)cc1 | 97.9% (active)
CS(=O)(=O)N1[C@@H](C#N)[C@H](c2ccc(C#CC3CCCCC3)cc2)[C@@H]1CO | 105% (active)
CC(=O)N(C)C[C@@H]1Oc2cc(-c3cccnc3)ccc2S(=O)(=O)N([C@H](C)CO)C[C@H]1C | -140%
CNC[C@@H]1Oc2cc(-c3ccccc3OC)ccc2S(=O)(=O)N([C@@H](C)CO)C[C@H]1C | 42.1%
CC=Cc1ccc2n(c1=O)C[C@@H]1[C@@H](CO)[C@H](C(=O)NCCc3ccccc3)N(C(C)=O)[C@H]21 (mixture of isomers) | 28.7%
C[C@H]1CN([C@@H](C)CO)C(=O)c2cc(C#CC3CCCCC3)cnc2O[C@H]1CN(C)S(=O)(=O)c1ccccc1 | 104% (active)
C[C@@H]1CN([C@H](C)CO)C(=O)c2cc(/C=C/c3ccccc3)cnc2O[C@@H]1CN(C)Cc1ccncc1 | 96.3% (active)
COc1ccc(S(=O)(=O)Nc2ccc3c(c2)CC(=O)N([C@@H](C)CO)C[C@@H](C)[C@H](CN(C)S(=O)(=O)c2ccccc2)O3)cc1 | 0.553%
O=C(C[C@H]1C[C@H]2c3cc(NC(=O)CC4CC4)ccc3O[C@H]2[C@H](CO)O1)NCc1cc(F)ccc1F | -48.8%
COc1ccccc1C#Cc1cnc2c(c1)C(=O)N([C@@H](C)CO)C[C@@H](C)[C@@H](CN(C)C(=O)CN(C)C)O2 | -91.1%
Cc1noc(C)c1S(=O)(=O)Nc1ccc2c(c1)C(=O)N([C@@H](C)CO)C[C@@H](C)[C@H](CN(C)S(=O)(=O)c1ccc(Cl)cc1)OCCCC[C@H](C)O2 | 96.3% (active)
N#C[C@H]1[C@@H](c2ccc(C#CC3CCCC3)cc2)[C@H](CO)N1C(=O)Nc1ccc(F)cc1 | 92.8%
C[C@H]1CN([C@@H](C)CO)C(=O)c2cc(C3=CCCC3)cnc2O[C@@H]1CN(C)C(=O)c1ccccc1 | -4.66%
O=C(CC1CC1)N1[C@@H]2CN(S(=O)(=O)c3ccc(F)cc3)c3ccccc3[C@@H]2[C@@H]1CO | 19.2%

SMILES | inhibition
CCC(=O)N1CCCCN2[C@H](C1)[C@@H](c1ccc(-c3ccc(F)cc3)cc1)[C@@H]2CO | 101% (active)
COCC(=O)Nc1ccc2c(c1)C(=O)N(C)C[C@@H](OC)[C@H](C)CN(C(=O)CC1CC1)[C@H](C)CO2 | 34.9%
Cn1cnc(S(=O)(=O)N2C[C@H](O)COC[C@@H]3O[C@H](CC(=O)NCc4cccc(F)c4)CC[C@H]32)c1 | 34.3%
Cc1ccccc1-c1ccc2c(c1)O[C@H](CN(C)C)[C@H](C)CN([C@@H](C)CO)S2(=O)=O | 15.2%
C[C@@H]1CN([C@@H](C)CO)S(=O)(=O)c2ccc(C#Cc3cccnc3)cc2O[C@@H]1CN(C)C | -8.96%
O=C(C[C@H]1CC[C@@H]2[C@H](COC[C@@H](O)CN2Cc2cccc(-c3ccncc3)c2)O1)N1CCOCC1 | 65.1%
COc1ccc(-c2ccc3c(c2)[C@H]2[C@H](CCN2C(=O)c2ccc4c(c2)OCO4)[C@@H](CO)N3)cc1 | 13.9%
O=C(c1cccc(F)c1)N1CCCCN2[C@@H](CO)[C@H](c3ccc(-c4cncnc4)cc3)[C@@H]2C1 | 83.5%
COC(=O)C[C@@H]1CC[C@@H]2[C@H](COc3ccc(NS(=O)(=O)c4ccccc4F)cc3C(=O)N2C)O1 | 27.2%
Cc1ccc(S(=O)(=O)Nc2ccc3c(c2)C(=O)N([C@@H](C)CO)C[C@@H](C)[C@H](CN(C)C(=O)NC(C)C)OCCCC[C@H](C)O3)cc1 | 46%
COc1ccc(NC(=O)N(C)C[C@H]2Oc3c(NC(=O)NC(C)C)cccc3C(=O)N([C@@H](C)CO)C[C@H]2C)cc1 | 39.4%
C[C@@H]1CCCCO[C@H](CN(C)S(=O)(=O)c2cn(C)cn2)[C@@H](C)CN([C@@H](C)CO)C(=O)c2cc(NC(=O)CCC(F)(F)F)ccc2O1 | 28.2%
CN(C)C(=O)c1ccc(-c2ccc([C@H]3[C@H](CO)N4CCCCN(S(C)(=O)=O)C[C@@H]34)cc2)cc1 | 83.3%
CO[C@H]1CN(C)C(=O)c2ccc(NC(=O)C3CC3)cc2OC[C@@H](C)N(C(=O)CN2CCOCC2)C[C@H]1C | -43.7%
C[C@@H]1CN([C@@H](C)CO)S(=O)(=O)c2ccc(C3=CCCC3)cc2O[C@H]1CN(C)C(=O)CC1CC1 | 36%
C[C@@H]1CN([C@@H](C)CO)C(=O)Cc2cc(NC(=O)Cc3ccccc3)ccc2O[C@@H]1CN(C)Cc1ccc(Oc2ccccc2)cc1 | 12.2%
Cn1cnc(S(=O)(=O)N2CCCCN3[C@H](CO)[C@@H](c4ccc(-c5ccc(F)cc5)cc4)[C@@H]3C2)c1 | 11.8%
O=C(Nc1ccc(C(F)(F)F)cc1)N[C@@H]1CC[C@@H](CCNC(=O)c2ccccc2F)O[C@H]1CO | 57.5%
C[C@@H]1CN([C@H](C)CO)C(=O)c2cc(NS(=O)(=O)c3ccccc3)ccc2O[C@@H](C)CCCCO[C@@H]1CN(C)C(=O)CCC(F)(F)F | -2.2%
CC(C)CC#Cc1ccc2c(c1)O[C@H](CN(C)Cc1ccncc1)[C@H](C)CN([C@H](C)CO)S2(=O)=O | 118% (active)
CN1C(=O)c2cc(NC(=O)Nc3ccccc3F)ccc2OC[C@H]2O[C@H](CC(=O)NCc3ccc(-c4ccccc4)cc3)CC[C@H]21 | 101% (active)
CCC(=O)N(C)C[C@H]1Oc2cc(-c3ccccc3F)ccc2S(=O)(=O)N([C@H](C)CO)C[C@@H]1C | 81.3%
COCC(=O)N1CCCCN2[C@H](C1)[C@@H](c1ccc(-c3ccccc3)cc1)[C@@H]2CO | 53.8%
